High-throughput results from PubChem.
MCF10A rerep: DNA re-replication induction in MCF 10a cells; MCF 10A DNA re-replication, Hoechst nuclear intensity, 48 h; Potency, µM (doses to about 46.1 µM), inactives show top-dose activity, positive = re-replication, hits mostly activators; 350,000 tested, 2.9% active; AID 624296; further: potency means the concentration at half of the fitted maximal effect; % of control where 0% means no effect; nearly all actives have a fitted effect of over 50% in size
IL-1B inflam inh: blocks inflammasome-driven IL-1 beta release | activity change, % at 57.5 µM | THP-1 LPS/ATP IL-1B secretion, AlphaLISA, 16 h; active compounds read low | 360,000 tested, 4.7% active; in the data active means activity change below about -50%; inconclusive means mostly about -30% to -49%; further: on the % scale 0 is the no-effect control and ±100 the full control effect
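Secreted IL-1B measured by AlphaLISA bead assay after 16 h compound exposure of THP-1 cells; compounds (final up to 57.5 uM) added 1 h before LPS (250 ng/mL) and ATP (1.25 mM) stimulation; lower signal means less secretion.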
KB-V1 cytotox: KB-V1 MDR subline cytotoxicity; Potency, µM (top dose mostly 46.1 µM), usual class: cytotoxic; 400,000 tested, 3.4% active; KB-V1 MDR cells viability, CellTiter-Glo, 72 h; further: potency means the concentration at half of the fitted maximal effect; on the % scale 0 is the no-effect control and ±100 the full control effect; nearly all actives have a fitted effect of over 60% in size
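Compound-treated KB-V1 multidrug-resistant cells, 72 h, 37 degrees C; viability by CellTiter-Glo. Fitted qHTS curves give the values.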
KB-3-1 tox: KB-3-1 parental cell cytotoxicity | 400,000 tested, 1.4% active | Potency, µM (highest dose often 46.1 µM), most hits filed as cytotoxic | KB-3-1 viability, CellTiter-Glo ATP luminescence, 72 h; further: potency means the concentration at half of the fitted maximal effect; on the % scale 0 is the no-effect control and ±100 the full control effect; nearly all actives have a fitted effect of over 60% in size
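Cells are dispensed, compounds pinned in, plates held at 37 °C for 72 h, then CellTiter-Glo is added and luminescence read after 10 minutes. Cell line: parental KB-3-1 in phenol-red-free DMEM, 10% FBS.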
SW480 rereplic: DNA re-replication induction in SW480 cells | SW480 DNA re-replication, Hoechst DNA content imaging, 48 h | Potency, µM (doses to about 46.1 µM), for the others: at the highest dose re-replication activation, hits mostly activators | 340,000 tested, 1.8% active | AID 624297; further: potency means the concentration at half of the fitted maximal effect; % of control where 0% means no effect; nearly all actives have a fitted effect of over 55% in size
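First, 250 cells per well were seeded. Next, compound or vehicle (23 nL) was pinned in, plates sat 48 hr at 37 C. Finally Hoechst was added for 40 min before fluorescence scanning.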
An asterisk follows results filed as active; i = inactive; ? = inconclusive; . = no result shown; [ ] = dose if it differs, or a comment. A selection: hits, their analogues and other compounds. The true share with any hit is near 9.9%. Unless noted, the call rests on the fitted dose curve; in most records, active means well fitted curve in the direction sought with a large enough effect; inconclusive means small, poorly fitted or top-dose-only effect, or another doubt; inactive means no such curve, though single readings can be large; an effect the other way counts as inactive or inconclusive.

SMILES | MCF10A rerep | IL-1B inflam inh | KB-V1 cytotox | KB-3-1 tox | SW480 rereplic
O=C(CSc1cc(Cl)ccc1Cl)NC1CCCc2ccccc21 (stereo not drawn) | ? | -10 | i | i | ?
CN(C)c1ccc(/C=C(\C#N)C(=O)c2ccccc2)cc1 | 2% | -10 | i | i | -6%
COc1ccc(C(=O)NC(C)C2CC3CCC2C3)cc1 (stereo not drawn) | 6% | 15 | ? | i | -7%
CCO[C@H]1OC(C(=O)N2CCN(Cc3ccc4c(c3)OCO4)CC2)=C[C@@H](c2csc3ccccc23)[C@@H]1CCCO | 165% | -61* | i | ? | 2%
O=C1c2cccc3cc([N+](=O)[O-])cc(c23)C(=O)N1CCN1CCCC1 | ? | -98* | ? | ? | ?
CC(=O)c1sc(-c2ccccc2)cc1NS(=O)(=O)c1ccc(C)cc1 | 12µM* | 1 | ? | i | ?
COc1cc(C(=O)Nc2ccc(Nc3ccccc3)cc2)cc(OC)c1OC | 21µM* | -56* | i | i | 26%
Cc1cccc(CNC(=O)c2ccc3c(c2)N(C)C(=O)C2CCCCN32)c1 (stereo not drawn) | . | . | i | i | .
CCO[C@H]1OC(C(=O)N2CCN(Cc3ccc4c(c3)OCO4)CC2)=C[C@@H](C(C)(C)C)[C@@H]1CCCO | ? | ? | i | i | -24%
CC1CCCCC1NC(=O)COC(=O)c1ccc2c(c1)NC(=O)CS2 (stereo not drawn) | 14% | 27 | i | ? | -5%
CCOc1ccc(N2C(=O)CC(Sc3nc(CC(C)C)ccc3C#N)C2=O)cc1 (stereo not drawn) | ? | -1 | i | i | 5.8µM*
Nc1ccc(Nc2nc(-c3cc4ccccc4oc3=O)cs2)cc1 | 22% | -90* | ? | i | 2%
O=C(NCc1ccccc1)c1cc(=O)[nH]c2ccccc12 | -2% | -20 | i | i | -3%
COc1ccc(CCNC(=O)CSc2ccccn2)cc1OC | -7% | 0 | i | i | ?
Cc1ccc(OCC(O)CN2CCN(c3ccc(C)cc3)CC2)cc1 (stereo not drawn) | 0.82µM* | -7 | i | i | -21%
COc1ccc(S(=O)(=O)N2CCC3(CC2)OCCN3S(=O)(=O)c2cccs2)cc1OC | 4% | 0 | ? | i | 4%
COc1ccc(N2CCN(C(=O)Cc3ncc(C(F)(F)F)cc3Cl)CC2)cc1 | 3% | 51 | 21µM* | i | 5%
Cc1ccc(-n2c(SCC(=O)N/N=C/c3c(C)nn(-c4ccccc4)c3C)nc3ccccc3c2=O)cc1 | 18% | 6 | i | i | -3%
COc1cccc(-n2c(C)nc3c(cnn3-c3ccc(C)cc3)c2=O)c1 | 0% | -19 | i | i | 3%
CCOc1ccc(C(=O)/C=C/c2ccc(OC)c(OC)c2)cc1 | ? | -106* | ? | i | ?
Cc1ccc(NC(=O)C2CCCN(S(=O)(=O)c3ccc4c(c3)CCCC(=O)N4)C2)cc1N(C)C (stereo not drawn) | . | . | i | ? | .
Cn1c(C(=O)OC(C(=O)NCc2ccco2)c2ccncc2)cc2sccc21 (stereo not drawn) | 3% | 7 | 3.7µM* | i | 10%
CC1CCN(C2=C(NS(=O)(=O)c3ccccc3)C(=O)c3ccccc3C2=O)CC1 | ? | -74* | i | i | -12%
O=C(CSC1=NCCN1)Nc1cccc([N+](=O)[O-])c1 | ? | -67* | i | i | 1%
CCCCC(=O)N(C)c1c(CC)nc2c(OCC(=O)N(C)C)cccn12 | . | 22 | i | i | .
CC(C)c1ccccc1NC(=O)c1cccc(NC(=O)c2ccccc2)c1 | ? | -12 | i | ? | 10%
Cc1csc(NC(=O)CSc2nc3[nH]c(=O)cc(O)c3s2)n1 | 9.2µM* | -105* | 21µM* | 4.1µM* | ?
Cc1cc2ccccc2n1-c1ccc(C(=O)N2CCC(C(=O)NCc3ccccc3Cl)CC2)s1 | . | . | i | i | .
CCOc1cc(/C=N/O)cc(Br)c1OCc1ccc(Cl)cc1 | 11µM* | -78* | i | i | ?
O=C1CCCCC1Nc1ccc2ccccc2c1 (stereo not drawn) | ? | -64* | ? | ? | ?
